# Data from PubChem BioAssay (EPA / NIEHS).
# Records with an inconclusive call do not appear. Activity calls are given as the source filed them. The calls were made as follows: active = hit-call score of the fitted dose curve at least 0.9, where 1 is the maximum; inconclusive = response in the unintended direction; inactive = score below 0.9.
# Assay: ACEA_ER_80hr: ACEA Biosciences xCELLigence Real-Time Cell Analysis on Estrogen Receptor Agonism for Proliferation (AID 2282667)
# Conditions: T47D proliferation, impedance (xCELLigence), 80 h
# How it was run: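 Real-time impedance growth kinetics of human T-47D breast cells read 80 h after dosing, gain-of-signal fitted relative to DMSO. Compounds: 1:4 serial series, top final concentration 100 uM, n = 2.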
SMILES,outcome,AC50
CC(CO)(CO)[N+](=O)[O-],inactive,
O=[N+]([O-])c1cc(N(CCO)CCO)ccc1NCCO,inactive,
CC(C)COC(=O)c1ccccc1,inactive,
C=C(C)CCCC(C)CCO (stereo unspecified),inactive,
C=CCCCCCCCCC(=O)OCC,inactive,
CCC(C)COC(=O)CC(C)C (stereo unspecified),inactive,
FC(F)(F)c1ccc(Cl)c(Cl)c1,inactive,
O=C(O)C(F)(F)OC(F)(F)C(F)(F)OC(F)(F)C(F)(F)C(F)(F)C(F)(F)F,inactive,
CC(=O)OC(C)(C)C,inactive,
CCCCCc1cccc(=O)o1,inactive,
CC(=N[Si](C)(C)C)O[Si](C)(C)C,,0.0603 µM (active)
CCCCCCC(O)CCOC(C)=O (stereo unspecified),inactive,
CCC(=O)OC(C)(C)C1CC=C(C)CC1 (stereo unspecified),inactive,
O=C(O)c1ccco1,inactive,
C[N+](C)(C)CCO,inactive,
CCC(C)(C)c1cc(O)c(C(C)(C)CC)cc1O,inactive,
NCCN1CCNCC1,,10.8 µM (active)
[Cu+],inactive,

SMILES,outcome,AC50
CC(=O)Nc1cc(S(=O)(=O)O)cc2cc(S(=O)(=O)O)c(N=Nc3ccccc3)c(O)c12,inactive,
O=C1OCc2ccccc21,inactive,
OCCCO,inactive,
O=S(=O)(O)CCCN1CCOCC1,inactive,
CC(C)C(=O)OCC=Cc1ccccc1,inactive,
CN(C)CCC=C1c2ccccc2CCc2ccccc21,,0.124 µM (active)
CC/C=C\CCCCO,inactive,
CCCCCCC(C)O (stereo unspecified),inactive,
CCC(CC)CO,inactive,
N#CCCCC(C#N)CCC#N (stereo unspecified),inactive,
N[C@@H](CCC(=O)O)C(=O)O,inactive,
COc1ccc(OC)cc1,inactive,
CC(=O)N(C)C,inactive,
Cc1cccc(C)c1,inactive,
CC/C=C\CCCCCCCCCCOC(C)=O,inactive,
O=C(O)c1ccccc1O,inactive,
C[C@H](CCC(=O)O)[C@H]1CC[C@H]2[C@@H]3CC[C@@H]4C[C@H](O)CC[C@]4(C)[C@H]3CC[C@]12C,inactive,
CCCOC(=O)CC,inactive,
